Records with an inconclusive call do not appear. Values without a mark were called inactive. Calls come from the whole dose curve; as a rule, active = well fitted cell-killing curve with a large enough effect; inconclusive = small, poorly fitted or top-dose-only effect; inactive = no such curve, though single readings can be large or run the other way.
experiment: qHTS of pediatric cancer cell lines to identify multiple opportunities for drug repurposing: Primary screen for Rh30 cells (AID 1347107); conditions: Rh30 rhabdomyosarcoma viability, CellTiter-Glo luminescence, 48 h; series mostly up to 46 µM; activity change, negative = cytotoxic: at the top concentration; note: nearly all actives have a fitted effect of over 75% in size
In short: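 Viability after 48 h compound treatment at 37C, 500-1,000 cells/well, read as ATP luminescence with CellTiter-Glo. Primary screens used 11-point (MIPE, 0.78 nM-46 µM) or 8-point (NPC, 0.59 nM-46 µM) final concentrations; follow-up screens used 11-point dilutions.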
% is set by controls: 0 for no effect and ±100 for the full control effect.

| Structure (SMILES) | activity change, negative = cytotoxic |
| --- | --- |
| OC(CCN1CCCCC1)(c1ccccc1)c1ccccc1 | 10.8% |
| CN1C(CCl)Nc2cc(Cl)c(S(N)(=O)=O)cc2S1(=O)=O (centres undefined) | 16.1% |
| CCN1CCN(c2cc3c(cc2F)c(=O)c(C(=O)O)cn3C2CC2)CC1 | 17.9% |
| CC(C)(CO)[C@@H](O)C(=O)NCCCO | 22.4% |
| CC(=O)Nc1c(I)cc(I)c(C(=O)O)c1I | 12.3% |
| CC1(C)O[C@@H]2[C@@H](CO[C@@]3(COS(N)(=O)=O)OC(C)(C)O[C@@H]23)O1 | 30.7% |
| OCc1ccccc1O | 20% |
| C[C@]12CC[C@H]3[C@@H](CCC4=CC(=O)CC[C@@]43C)[C@@H]1CC[C@@H]2C(=O)CO | 12.9% |
| CCCCOc1cc(C(=O)NCCN(CC)CC)c2ccccc2n1 | 3.03% |
| Cc1ccc(Nc2c(F)cccc2Cl)c(CC(=O)O)c1 | 25.6% |
| NCCCC[C@H](N[C@@H](CCc1ccccc1)C(=O)O)C(=O)N1CCC[C@H]1C(=O)O | 20.6% |
| Cc1ccnc(NS(=O)(=O)c2ccc(N)cc2)n1 | 30.5% |
| CCCCCCCCCCCCCCCCCC(=O)OCC(O)CO (centres undefined) | 24.1% |
| CN(C/C=C/c1ccccc1)Cc1cccc2ccccc12 | 12.1% |
| Cc1c(C)n(CCN(C)C)c2ccc(C(=O)OCCN(C)C)cc12 | 12.1% |
| CC1=C(C(=O)O)N2C(=O)[C@@H](NC(=O)[C@H](N)c3ccc(O)cc3)[C@H]2SC1 | 6.61% |
| CN(C)CCCOc1nn(Cc2ccccc2)c2ccccc12 | -2.9% |
| CN=C(NC#N)Nc1ccc(C2=NNC(=O)CC2C)cc1 (centres undefined) | 12.6% |
| CCCCN1CCCC1C(=O)Nc1c(C)cc(C)cc1C (centres undefined) | 27% |
| CCCCS(=O)(=O)N[C@@H](Cc1ccc(OCCCCC2CCNCC2)cc1)C(=O)O | 18.1% |

| Structure (SMILES) | activity change, negative = cytotoxic |
| --- | --- |
| Cc1cc(N)c2cc(NC(=O)Nc3ccc4nc(C)cc(N)c4c3)ccc2n1 | -4.91% |
| NC[C@H]1O[C@H](O[C@H]2[C@H](O)[C@@H](O[C@H]3O[C@H](CO)[C@@H](O)[C@H](N)[C@H]3O)[C@H](N)C[C@@H]2N)[C@H](N)[C@@H](O)[C@@H]1O | 1.18% [at 16.1 µM] |
| CN(C)CCOc1ccccc1Cc1ccccc1 | 17.8% |
| C=C1C(=C/C=C2\CCC[C@]3(C)[C@@H]([C@H](C)/C=C/[C@@H](O)C4CC4)CC[C@@H]23)C[C@@H](O)C[C@@H]1O | 11.2% |
| O=c1[nH]c(=O)n([C@H]2CCCO2)cc1F | 6.16% |
| COc1cccc(OC)c1C(=O)N[C@@H]1C(=O)N2[C@@H]1SC(C)(C)[C@@H]2C(=O)O | 24.3% |
| Cc1c(C)n(Cc2ccccc2)c2ccc(C(=O)OCCN(C)C)cc12 | 12.8% |
| c1ccc(CNCCNCc2ccccc2)cc1 | 16.7% |
| CCOC(=O)OC(C)OC1=C(C(=O)Nc2ccccn2)N(C)S(=O)(=O)c2ccccc21 (centres undefined) | 13.8% |
| c1ccc(OCc2ccc(CCCN3CCOCC3)cc2)cc1 | 13% |
| COc1cc(C(=S)N2CCOCC2)cc(OC)c1OC | 10.5% |
| NC[C@H]1O[C@H](O[C@H]2[C@H](O[C@@H]3O[C@H](CO)[C@@H](O)[C@H]3O)C(O)[C@H](N)C[C@@H]2N)[C@H](N)[C@@H](O)[C@@H]1O (some centres undefined) | 23.6% [at 9.22 µM] |
| Cc1ccccc1C(=O)Nc1ccc(C(=O)N2CCCC(N(C)C)c3ccccc32)cc1 (centres undefined) | -1.85% |
| C[C@]12CC[C@@H]3c4ccc(O)cc4CC[C@H]3[C@@H]1C[C@@H](O)[C@@H]2O | 20% |
| CC(C)=CCC1C(=O)N(c2ccccc2)N(c2ccccc2)C1=O | 4.07% |
| CC(O)C(=O)O (centres undefined) | 11.7% |
| COc1cccc2c1C(=O)c1c(O)c3c(c(O)c1C2=O)C[C@@](O)(C(C)=O)C[C@@H]3O[C@H]1C[C@H](N)[C@H](O)[C@H](C)O1 | -7.56% |
| O=C1OCCN1/N=C/c1ccc([N+](=O)[O-])o1 | 23.4% |
| Cc1cc(O)c(C(C)C)cc1Cl | 24.2% |
